Source: publication PMC7862700, “An all-to-all approach to the identification of sequence-specific readers for epigenetic DNA modifications on cytosine”

Columns and labels:
Assay in all cases: DAPPL (digital affinity profiling via proximity ligation, sequencing); 10 mM Tris-HCl pH 7.5, 50 mM NaCl, 1 mM DTT, 4% glycerol, room temperature, 30 min; GST-TFs on glutathione beads, 16-mer random dsDNA library, 0.1% formaldehyde crosslink after washing; high values mean tight binding
FEV = biological target: T1, FEV (Homo sapiens, UniProt Q99581 1-238); settings: protein: recombinant; tags: N-terminal GST; dsDNA, one strand shown
T1 sequence: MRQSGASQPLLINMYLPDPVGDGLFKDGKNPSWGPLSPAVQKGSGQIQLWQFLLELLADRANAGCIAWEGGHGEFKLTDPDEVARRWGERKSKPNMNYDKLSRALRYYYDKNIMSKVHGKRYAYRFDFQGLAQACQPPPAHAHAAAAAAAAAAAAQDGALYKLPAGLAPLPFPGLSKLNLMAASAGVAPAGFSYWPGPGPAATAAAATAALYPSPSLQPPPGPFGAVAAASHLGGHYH
Procedure, shortened: (§1)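 Binding signal is each hexamer's read frequency for a factor divided by its frequency in the tag-only sample. The factors were GST-fused human transcription factors from yeast, captured on glutathione beads, DNA-barcoded and pooled with that sample. Pools were incubated with 200 nmole of a random double-stranded 16-mer DNA library in Tris/NaCl/DTT/glycerol buffer at room temperature for 30 min, then washed, crosslinked with 0.1% formaldehyde, proximity-ligated with BsaI/T4 ligase (1 h, 37 °C), PCR-amplified and sequenced on an Illumina NextSeq500.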

ETV5 = ETV5 (Homo sapiens, UniProt P41161 1-510); settings: protein: recombinant; tags: N-terminal GST; dsDNA, one strand shown
Sequence of ETV5 (P41161 whole entry): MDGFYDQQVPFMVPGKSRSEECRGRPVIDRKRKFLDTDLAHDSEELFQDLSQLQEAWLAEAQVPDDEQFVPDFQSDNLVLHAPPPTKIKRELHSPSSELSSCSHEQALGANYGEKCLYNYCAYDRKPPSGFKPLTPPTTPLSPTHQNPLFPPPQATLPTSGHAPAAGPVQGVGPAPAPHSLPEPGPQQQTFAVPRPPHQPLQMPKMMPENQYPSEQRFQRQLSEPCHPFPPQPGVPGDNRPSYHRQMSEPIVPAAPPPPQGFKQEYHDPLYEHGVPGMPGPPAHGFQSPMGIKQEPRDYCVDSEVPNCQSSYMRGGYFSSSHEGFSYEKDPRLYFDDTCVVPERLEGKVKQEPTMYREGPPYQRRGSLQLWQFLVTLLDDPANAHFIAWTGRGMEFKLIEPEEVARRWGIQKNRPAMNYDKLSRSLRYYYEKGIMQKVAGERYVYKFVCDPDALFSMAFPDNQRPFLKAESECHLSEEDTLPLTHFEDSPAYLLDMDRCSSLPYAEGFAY
Procedure, shortened: as §1

HSF1 = HSF1 (Homo sapiens, UniProt Q00613 1-529); settings: protein: recombinant; tags: N-terminal GST; chain copies: 3; dsDNA, one strand shown
Sequence of HSF1 (Q00613 whole entry): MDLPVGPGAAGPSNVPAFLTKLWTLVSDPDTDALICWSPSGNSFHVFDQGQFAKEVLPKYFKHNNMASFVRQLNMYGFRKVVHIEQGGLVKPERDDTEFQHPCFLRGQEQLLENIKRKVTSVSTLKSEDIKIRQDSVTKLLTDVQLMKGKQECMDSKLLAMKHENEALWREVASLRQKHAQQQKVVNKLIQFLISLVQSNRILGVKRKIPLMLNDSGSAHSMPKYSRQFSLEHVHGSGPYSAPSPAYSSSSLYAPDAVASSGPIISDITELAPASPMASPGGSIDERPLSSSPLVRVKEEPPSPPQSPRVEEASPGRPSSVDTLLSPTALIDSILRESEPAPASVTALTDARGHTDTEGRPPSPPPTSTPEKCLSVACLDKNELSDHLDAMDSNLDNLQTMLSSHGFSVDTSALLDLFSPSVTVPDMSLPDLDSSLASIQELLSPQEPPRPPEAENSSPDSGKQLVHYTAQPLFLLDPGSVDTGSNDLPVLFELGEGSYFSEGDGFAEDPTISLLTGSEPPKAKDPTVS
Procedure, shortened: as §1

SPIC = biological target: T2, SPIC (Homo sapiens, UniProt Q8N5J4 1-248); settings: protein: recombinant; tags: N-terminal GST; dsDNA, one strand shown
T2 sequence: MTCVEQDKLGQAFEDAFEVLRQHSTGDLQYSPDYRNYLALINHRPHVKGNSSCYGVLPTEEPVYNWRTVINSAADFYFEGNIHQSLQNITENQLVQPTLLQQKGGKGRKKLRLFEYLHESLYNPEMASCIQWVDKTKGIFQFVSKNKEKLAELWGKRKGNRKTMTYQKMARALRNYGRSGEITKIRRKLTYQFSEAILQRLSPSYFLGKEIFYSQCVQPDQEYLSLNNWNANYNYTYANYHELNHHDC
Procedure, shortened: as §1

ELF4 = ELF4 (Homo sapiens, UniProt Q99607 1-663); settings: protein: recombinant; tags: N-terminal GST; dsDNA, one strand shown
Sequence of ELF4 (Q99607 whole entry): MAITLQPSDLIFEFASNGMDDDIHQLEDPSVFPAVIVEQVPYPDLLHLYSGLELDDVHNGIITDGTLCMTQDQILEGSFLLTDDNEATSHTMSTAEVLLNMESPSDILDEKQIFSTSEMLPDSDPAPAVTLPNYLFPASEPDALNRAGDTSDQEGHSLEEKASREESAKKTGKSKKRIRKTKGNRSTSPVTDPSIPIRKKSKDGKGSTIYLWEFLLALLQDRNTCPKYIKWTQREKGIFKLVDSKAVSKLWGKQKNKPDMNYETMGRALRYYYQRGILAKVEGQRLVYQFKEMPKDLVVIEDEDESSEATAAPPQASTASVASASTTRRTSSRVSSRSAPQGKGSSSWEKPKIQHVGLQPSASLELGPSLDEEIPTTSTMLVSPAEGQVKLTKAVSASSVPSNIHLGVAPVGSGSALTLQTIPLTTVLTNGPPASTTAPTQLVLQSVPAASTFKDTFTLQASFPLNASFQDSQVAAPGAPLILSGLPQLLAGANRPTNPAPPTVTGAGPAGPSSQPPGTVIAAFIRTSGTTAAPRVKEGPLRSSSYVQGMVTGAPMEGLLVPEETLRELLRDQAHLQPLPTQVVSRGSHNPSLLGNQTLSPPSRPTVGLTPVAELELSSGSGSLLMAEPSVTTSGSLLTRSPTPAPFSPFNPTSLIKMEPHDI
Procedure, shortened: as §1

ELK4 = biological target: T3, ELK4 (Homo sapiens, UniProt P28324-2 1-405); settings: protein: recombinant; tags: N-terminal GST; dsDNA, one strand shown
T3 sequence: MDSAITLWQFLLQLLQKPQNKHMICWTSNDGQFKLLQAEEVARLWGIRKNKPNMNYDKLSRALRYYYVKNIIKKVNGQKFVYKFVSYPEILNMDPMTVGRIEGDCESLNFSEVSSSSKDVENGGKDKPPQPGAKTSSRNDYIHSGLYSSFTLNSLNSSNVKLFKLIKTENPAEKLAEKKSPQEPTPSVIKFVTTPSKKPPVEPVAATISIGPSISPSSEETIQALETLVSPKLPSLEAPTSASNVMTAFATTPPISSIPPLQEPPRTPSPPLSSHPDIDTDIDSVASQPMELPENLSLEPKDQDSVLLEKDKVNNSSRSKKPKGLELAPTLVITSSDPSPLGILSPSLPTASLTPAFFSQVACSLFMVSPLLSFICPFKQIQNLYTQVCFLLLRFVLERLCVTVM
Procedure, shortened: as §1

ETV2 = biological target: T4, ETV2 (Homo sapiens, UniProt O00321 1-342); settings: protein: recombinant; tags: N-terminal GST; dsDNA, one strand shown
T4 sequence: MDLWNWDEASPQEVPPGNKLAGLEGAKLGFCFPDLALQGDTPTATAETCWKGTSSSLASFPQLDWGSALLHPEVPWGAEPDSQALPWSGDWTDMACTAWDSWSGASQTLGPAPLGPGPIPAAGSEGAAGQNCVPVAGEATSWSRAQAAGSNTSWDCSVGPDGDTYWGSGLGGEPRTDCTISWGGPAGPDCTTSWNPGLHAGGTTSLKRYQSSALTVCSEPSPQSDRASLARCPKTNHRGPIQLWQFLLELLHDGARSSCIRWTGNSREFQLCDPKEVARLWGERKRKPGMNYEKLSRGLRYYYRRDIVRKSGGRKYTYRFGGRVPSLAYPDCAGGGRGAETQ
Procedure, shortened: as §1

ELF3 = biological target: T5, ELF3 (Homo sapiens, UniProt P78545 1-371); settings: protein: recombinant; tags: N-terminal GST; dsDNA, one strand shown
T5 sequence: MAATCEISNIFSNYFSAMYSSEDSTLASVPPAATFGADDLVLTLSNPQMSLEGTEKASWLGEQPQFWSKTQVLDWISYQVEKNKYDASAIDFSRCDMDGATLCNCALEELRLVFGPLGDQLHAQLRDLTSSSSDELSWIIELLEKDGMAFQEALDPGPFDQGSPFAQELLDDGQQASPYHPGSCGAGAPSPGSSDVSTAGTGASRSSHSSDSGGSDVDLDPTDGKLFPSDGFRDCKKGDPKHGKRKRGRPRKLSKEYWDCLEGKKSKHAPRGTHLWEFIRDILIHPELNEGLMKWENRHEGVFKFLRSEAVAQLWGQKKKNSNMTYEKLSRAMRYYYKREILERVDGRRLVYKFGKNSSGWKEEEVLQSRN
Procedure, shortened: as §1

ETV1 = ETV1 (Homo sapiens, UniProt P50549 1-477); settings: protein: recombinant; tags: N-terminal GST; dsDNA, one strand shown
Sequence of ETV1 (P50549 whole entry): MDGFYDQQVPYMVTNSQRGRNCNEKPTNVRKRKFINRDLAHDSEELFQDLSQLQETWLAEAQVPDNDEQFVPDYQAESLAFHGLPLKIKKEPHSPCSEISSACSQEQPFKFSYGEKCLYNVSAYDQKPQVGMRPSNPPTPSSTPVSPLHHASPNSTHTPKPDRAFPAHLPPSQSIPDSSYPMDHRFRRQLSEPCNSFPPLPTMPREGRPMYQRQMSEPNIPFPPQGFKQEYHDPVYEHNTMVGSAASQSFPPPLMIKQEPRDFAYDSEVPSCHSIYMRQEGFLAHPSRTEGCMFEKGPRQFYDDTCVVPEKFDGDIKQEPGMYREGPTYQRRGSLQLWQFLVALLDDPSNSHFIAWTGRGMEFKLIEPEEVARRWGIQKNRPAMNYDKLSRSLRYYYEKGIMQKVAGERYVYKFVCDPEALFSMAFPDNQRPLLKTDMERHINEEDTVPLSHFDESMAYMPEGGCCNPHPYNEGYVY
Procedure, shortened: as §1

CRX = CRX (Homo sapiens, UniProt O43186 1-299); settings: protein: recombinant; tags: N-terminal GST; dsDNA, one strand shown
Sequence of CRX (O43186 whole entry): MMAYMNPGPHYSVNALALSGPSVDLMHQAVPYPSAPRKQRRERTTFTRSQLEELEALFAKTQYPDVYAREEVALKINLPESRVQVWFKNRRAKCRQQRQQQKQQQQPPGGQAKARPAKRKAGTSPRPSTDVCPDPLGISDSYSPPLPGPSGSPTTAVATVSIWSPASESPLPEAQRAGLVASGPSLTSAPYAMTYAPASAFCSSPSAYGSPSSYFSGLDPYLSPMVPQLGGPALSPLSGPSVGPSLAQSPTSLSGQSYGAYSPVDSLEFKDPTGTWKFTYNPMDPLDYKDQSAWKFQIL
Procedure, shortened: as §1

Sequence | binding signal (FEV) | binding signal (ETV5) | binding signal (HSF1) | binding signal (SPIC) | binding signal (ELF4) | binding signal (ELK4) | binding signal (ETV2) | binding signal (ELF3) | binding signal (ETV1) | binding signal (CRX)
TGTTCA | 1.19 fold enrichment (6-mer frequency, TF over GST control) | 1.18 fold enrichment (6-mer frequency, TF over GST control) | 1.09 fold enrichment (6-mer frequency, TF over GST control) | 1.17 fold enrichment (6-mer frequency, TF over GST control) | 1.21 fold enrichment (6-mer frequency, TF over GST control) | 1.28 fold enrichment (6-mer frequency, TF over GST control) | 1.07 fold enrichment (6-mer frequency, TF over GST control) | 1.22 fold enrichment (6-mer frequency, TF over GST control) | 1.21 fold enrichment (6-mer frequency, TF over GST control) | –
TCCCAG | 1.08 fold enrichment (6-mer frequency, TF over GST control) | 1.06 fold enrichment (6-mer frequency, TF over GST control) | 1.16 fold enrichment (6-mer frequency, TF over GST control) | 1.01 fold enrichment (6-mer frequency, TF over GST control) | 1.15 fold enrichment (6-mer frequency, TF over GST control) | 1.25 fold enrichment (6-mer frequency, TF over GST control) | 1.02 fold enrichment (6-mer frequency, TF over GST control) | 1.14 fold enrichment (6-mer frequency, TF over GST control) | – | 1.19 fold enrichment (6-mer frequency, TF over GST control)
TCTATA | 1.15 fold enrichment (6-mer frequency, TF over GST control) | 1.17 fold enrichment (6-mer frequency, TF over GST control) | 1.4 fold enrichment (6-mer frequency, TF over GST control) | 1.26 fold enrichment (6-mer frequency, TF over GST control) | 1.23 fold enrichment (6-mer frequency, TF over GST control) | 1.24 fold enrichment (6-mer frequency, TF over GST control) | 1.03 fold enrichment (6-mer frequency, TF over GST control) | 1.08 fold enrichment (6-mer frequency, TF over GST control) | 1.08 fold enrichment (6-mer frequency, TF over GST control) | 1.36 fold enrichment (6-mer frequency, TF over GST control)
CCCCGA | 1.18 fold enrichment (6-mer frequency, TF over GST control) | 1.14 fold enrichment (6-mer frequency, TF over GST control) | 1.28 fold enrichment (6-mer frequency, TF over GST control) | 1.14 fold enrichment (6-mer frequency, TF over GST control) | 1.29 fold enrichment (6-mer frequency, TF over GST control) | 1.15 fold enrichment (6-mer frequency, TF over GST control) | 1.24 fold enrichment (6-mer frequency, TF over GST control) | 1.35 fold enrichment (6-mer frequency, TF over GST control) | – | 1.14 fold enrichment (6-mer frequency, TF over GST control)
CCCTGG | 1.08 fold enrichment (6-mer frequency, TF over GST control) | 1.09 fold enrichment (6-mer frequency, TF over GST control) | 1.11 fold enrichment (6-mer frequency, TF over GST control) | 1.25 fold enrichment (6-mer frequency, TF over GST control) | 1.14 fold enrichment (6-mer frequency, TF over GST control) | 1.21 fold enrichment (6-mer frequency, TF over GST control) | 1.04 fold enrichment (6-mer frequency, TF over GST control) | 1 fold enrichment (6-mer frequency, TF over GST control) | 1.18 fold enrichment (6-mer frequency, TF over GST control) | 1.06 fold enrichment (6-mer frequency, TF over GST control)
TCCAAA | 1.18 fold enrichment (6-mer frequency, TF over GST control) | 1.12 fold enrichment (6-mer frequency, TF over GST control) | 1.3 fold enrichment (6-mer frequency, TF over GST control) | 1.11 fold enrichment (6-mer frequency, TF over GST control) | 1.25 fold enrichment (6-mer frequency, TF over GST control) | 1.17 fold enrichment (6-mer frequency, TF over GST control) | 1.01 fold enrichment (6-mer frequency, TF over GST control) | 1.16 fold enrichment (6-mer frequency, TF over GST control) | 1.1 fold enrichment (6-mer frequency, TF over GST control) | 1.26 fold enrichment (6-mer frequency, TF over GST control)
TAGAAT | 1.04 fold enrichment (6-mer frequency, TF over GST control) | 1.03 fold enrichment (6-mer frequency, TF over GST control) | 3.07 fold enrichment (6-mer frequency, TF over GST control) | 1.04 fold enrichment (6-mer frequency, TF over GST control) | 1.13 fold enrichment (6-mer frequency, TF over GST control) | 1.14 fold enrichment (6-mer frequency, TF over GST control) | 1.06 fold enrichment (6-mer frequency, TF over GST control) | 1.19 fold enrichment (6-mer frequency, TF over GST control) | – | 1.83 fold enrichment (6-mer frequency, TF over GST control)
TCCACG | – | 1.04 fold enrichment (6-mer frequency, TF over GST control) | 1.15 fold enrichment (6-mer frequency, TF over GST control) | 1.15 fold enrichment (6-mer frequency, TF over GST control) | 1.13 fold enrichment (6-mer frequency, TF over GST control) | 1.13 fold enrichment (6-mer frequency, TF over GST control) | 1.3 fold enrichment (6-mer frequency, TF over GST control) | 1.02 fold enrichment (6-mer frequency, TF over GST control) | 1.08 fold enrichment (6-mer frequency, TF over GST control) | –
